# According to the supplement of paper PMC10849652:
# About 8,800 targets were measured; listed, in parts, are those with a hit and a random draw of the rest. About 0.5% of all pairs of compound and target were hits. Values without a mark were called inactive.
# Assays:
# Assay in all cases: log2 fold change, soluble protein after heating vs DMSO (PISA); higher = thermal stabilisation; K562 lysate, 10 uM; active = over 0.2 and 3.5 SD of the protein, either way, in both replicates (recomputed)
# duvelisib = compound: C[C@H](Nc1ncnc2nc[nH]c12)c1cc2cccc(Cl)c2c(=O)n1-c1ccccc1 [duvelisib]
# In short: (§1)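 Pellets of K562 cells were dounce-homogenised in PBS pH 7.4 with 1 mM MgCl2, and the crude extract was held at 1 mg/mL protein for a 30 min treatment with 10 μM compound. Aliquots were heated for 3 min over 48°C-58°C and pooled before NP-40 was added to 0.5% at 4°C. The supernatant from 21,000xg for 90 min was quantified by TMTpro 16plex LC-MS/MS with channel sums equalised. Values are reported from duplicates as log-two fold change in thermal stability relative to solvent controls.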
# dasatinib = compound: Cc1nc(Nc2ncc(C(=O)Nc3c(C)cccc3Cl)s2)cc(N2CCN(CCO)CC2)n1 [dasatinib]
# In short: as §1
# [1] = compound: Cn1cc(-c2ccc3c(c2)CCN3C(=O)Cc2cccc(C(F)(F)F)c2)c2c(N)ncnc21
# In short: as §1
# lapatinib = compound: CS(=O)(=O)CCNCc1ccc(-c2ccc3ncnc(Nc4ccc(OCc5cccc(F)c5)c(Cl)c4)c3c2)o1 [lapatinib]
# In short: as §1
# crizotinib = compound: C[C@@H](Oc1cc(-c2cnn(C3CCNCC3)c2)cnc1N)c1c(Cl)ccc(F)c1Cl [crizotinib]
# In short: as §1
# [2] = compound: C[C@H](C1=CC=C(C=C1)C(=O)NC2=C3C=CNC3=NC=C2)N
# In short: as §1
# gandotinib = compound: Cc1cc(Nc2cc(CN3CCOCC3)c3nc(C)c(Cc4ccc(Cl)cc4F)n3n2)n[nH]1 [gandotinib]
# In short: as §1
# tozasertib = compound: Cc1cc(Nc2cc(N3CCN(C)CC3)nc(Sc3ccc(NC(=O)C4CC4)cc3)n2)n[nH]1 [tozasertib]
# In short: as §1
# doramapimod = compound: Cc1ccc(-n2nc(C(C)(C)C)cc2NC(=O)Nc2ccc(OCCN3CCOCC3)c3ccccc23)cc1 [doramapimod]
# In short: as §1
# [3] = compound: Cc1cccc(CC(=O)N2CCc3c2ccc(-c2cn(C)c4ncnc(N)c24)c3F)n1
# In short: as §1
# nilotinib = compound: Cc1cn(-c2cc(NC(=O)c3ccc(C)c(Nc4nccc(-c5cccnc5)n4)c3)cc(C(F)(F)F)c2)cn1 [nilotinib]
# In short: as §1
# [4] = compound: Cc1nc(Nc2n[nH]c3c2CN(C(=O)N[C@H](CN(C)C)c2ccccc2)C3(C)C)c2sccc2n1
# In short: as §1
# [5] = compound: Cc1ncc(-c2ccnc(Nc3ccc(S(C)(=O)=O)cc3)n2)n1C(C)C
# In short: as §1
# quisinostat = compound: Cn1cc(CNCC2CCN(c3ncc(C(=O)NO)cn3)CC2)c2ccccc21 [quisinostat]
# In short: as §1
# tipifarnib = compound: Cn1cncc1[C@@](N)(c1ccc(Cl)cc1)c1ccc2c(c1)c(-c1cccc(Cl)c1)cc(=O)n2C [tipifarnib]
# In short: as §1
# [6] = compound: NC(=O)Nc1cc(-c2cccc(F)c2)sc1C(=O)N[C@H]1CCCNC1
# In short: as §1
# [7] = compound: NC(=O)c1cnc(N[C@@H]2CCCC[C@@H]2N)nc1Nc1cccc(-n2nccn2)c1
# In short: as §1
# [8] = compound: NC1(c2ccc(-c3nc4ccn5c(=O)[nH]nc5c4cc3-c3ccccc3)cc2)CCC1
# In short: as §1
# pictilisib = compound: CS(=O)(=O)N1CCN(Cc2cc3nc(-c4cccc5[nH]ncc45)nc(N4CCOCC4)c3s2)CC1 [pictilisib]
# In short: as §1
# bafetinib = compound: Cc1ccc(NC(=O)c2ccc(CN3CC[C@H](N(C)C)C3)c(C(F)(F)F)c2)cc1Nc1nccc(-c2cncnc2)n1 [bafetinib]
# In short: as §1
# Chain of UniProt Q8TEB9 (Q8TEB9 whole entry, looked up): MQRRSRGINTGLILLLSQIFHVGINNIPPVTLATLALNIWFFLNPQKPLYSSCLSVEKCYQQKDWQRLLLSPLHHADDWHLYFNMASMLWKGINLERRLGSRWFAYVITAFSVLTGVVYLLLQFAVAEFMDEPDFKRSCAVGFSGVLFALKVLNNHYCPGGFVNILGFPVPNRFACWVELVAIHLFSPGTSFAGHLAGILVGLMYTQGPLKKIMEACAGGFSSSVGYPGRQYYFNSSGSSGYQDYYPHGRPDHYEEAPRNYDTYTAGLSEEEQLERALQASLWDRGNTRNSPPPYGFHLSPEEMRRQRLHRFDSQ
# Chain of UniProt Q96JX3 (Q96JX3 whole entry, looked up): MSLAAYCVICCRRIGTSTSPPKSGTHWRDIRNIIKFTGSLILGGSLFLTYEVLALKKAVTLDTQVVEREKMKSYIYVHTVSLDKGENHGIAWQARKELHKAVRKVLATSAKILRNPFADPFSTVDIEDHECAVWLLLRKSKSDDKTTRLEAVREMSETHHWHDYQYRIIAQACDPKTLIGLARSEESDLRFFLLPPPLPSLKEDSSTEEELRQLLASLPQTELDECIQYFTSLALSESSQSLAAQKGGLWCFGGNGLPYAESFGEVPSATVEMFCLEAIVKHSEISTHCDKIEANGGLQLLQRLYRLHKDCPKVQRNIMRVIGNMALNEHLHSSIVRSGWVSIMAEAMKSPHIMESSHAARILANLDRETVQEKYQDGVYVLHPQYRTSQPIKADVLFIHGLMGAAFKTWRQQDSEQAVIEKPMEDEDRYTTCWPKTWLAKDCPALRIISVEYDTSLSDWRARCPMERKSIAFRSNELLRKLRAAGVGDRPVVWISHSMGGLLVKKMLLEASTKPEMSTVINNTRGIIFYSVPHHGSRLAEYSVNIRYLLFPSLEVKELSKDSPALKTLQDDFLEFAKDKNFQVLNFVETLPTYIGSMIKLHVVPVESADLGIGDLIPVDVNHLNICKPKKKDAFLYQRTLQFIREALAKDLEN
# Chain of UniProt Q8IUH3 (Q8IUH3 whole entry, looked up): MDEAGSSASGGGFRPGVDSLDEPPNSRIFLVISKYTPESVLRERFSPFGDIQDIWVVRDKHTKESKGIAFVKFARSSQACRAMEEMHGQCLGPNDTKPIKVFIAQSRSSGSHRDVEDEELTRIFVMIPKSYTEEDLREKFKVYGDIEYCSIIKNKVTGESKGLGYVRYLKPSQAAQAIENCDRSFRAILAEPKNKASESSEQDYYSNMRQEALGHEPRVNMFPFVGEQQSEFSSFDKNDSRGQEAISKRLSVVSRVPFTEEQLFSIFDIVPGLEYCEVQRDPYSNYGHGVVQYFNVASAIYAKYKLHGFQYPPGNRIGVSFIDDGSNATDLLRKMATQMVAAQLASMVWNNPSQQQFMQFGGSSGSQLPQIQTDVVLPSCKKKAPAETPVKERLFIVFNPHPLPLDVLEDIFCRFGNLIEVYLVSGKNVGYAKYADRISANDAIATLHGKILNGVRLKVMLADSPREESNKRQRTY
# Chain of UniProt Q9BUV8 (Q9BUV8 whole entry, looked up): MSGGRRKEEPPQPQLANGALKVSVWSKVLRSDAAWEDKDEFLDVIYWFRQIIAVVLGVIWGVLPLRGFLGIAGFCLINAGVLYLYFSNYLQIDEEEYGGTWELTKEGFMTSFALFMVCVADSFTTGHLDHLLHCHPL
# Chain of UniProt Q96K19 (Q96K19 whole entry, looked up): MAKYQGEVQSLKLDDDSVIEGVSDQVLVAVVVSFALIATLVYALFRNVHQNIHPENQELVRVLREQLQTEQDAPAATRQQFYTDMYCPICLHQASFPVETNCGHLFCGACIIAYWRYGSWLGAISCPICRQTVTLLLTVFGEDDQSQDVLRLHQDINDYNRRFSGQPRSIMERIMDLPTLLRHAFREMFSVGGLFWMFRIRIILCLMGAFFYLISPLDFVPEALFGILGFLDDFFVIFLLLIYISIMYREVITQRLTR
# Chain of UniProt O15027 (O15027 whole entry, looked up): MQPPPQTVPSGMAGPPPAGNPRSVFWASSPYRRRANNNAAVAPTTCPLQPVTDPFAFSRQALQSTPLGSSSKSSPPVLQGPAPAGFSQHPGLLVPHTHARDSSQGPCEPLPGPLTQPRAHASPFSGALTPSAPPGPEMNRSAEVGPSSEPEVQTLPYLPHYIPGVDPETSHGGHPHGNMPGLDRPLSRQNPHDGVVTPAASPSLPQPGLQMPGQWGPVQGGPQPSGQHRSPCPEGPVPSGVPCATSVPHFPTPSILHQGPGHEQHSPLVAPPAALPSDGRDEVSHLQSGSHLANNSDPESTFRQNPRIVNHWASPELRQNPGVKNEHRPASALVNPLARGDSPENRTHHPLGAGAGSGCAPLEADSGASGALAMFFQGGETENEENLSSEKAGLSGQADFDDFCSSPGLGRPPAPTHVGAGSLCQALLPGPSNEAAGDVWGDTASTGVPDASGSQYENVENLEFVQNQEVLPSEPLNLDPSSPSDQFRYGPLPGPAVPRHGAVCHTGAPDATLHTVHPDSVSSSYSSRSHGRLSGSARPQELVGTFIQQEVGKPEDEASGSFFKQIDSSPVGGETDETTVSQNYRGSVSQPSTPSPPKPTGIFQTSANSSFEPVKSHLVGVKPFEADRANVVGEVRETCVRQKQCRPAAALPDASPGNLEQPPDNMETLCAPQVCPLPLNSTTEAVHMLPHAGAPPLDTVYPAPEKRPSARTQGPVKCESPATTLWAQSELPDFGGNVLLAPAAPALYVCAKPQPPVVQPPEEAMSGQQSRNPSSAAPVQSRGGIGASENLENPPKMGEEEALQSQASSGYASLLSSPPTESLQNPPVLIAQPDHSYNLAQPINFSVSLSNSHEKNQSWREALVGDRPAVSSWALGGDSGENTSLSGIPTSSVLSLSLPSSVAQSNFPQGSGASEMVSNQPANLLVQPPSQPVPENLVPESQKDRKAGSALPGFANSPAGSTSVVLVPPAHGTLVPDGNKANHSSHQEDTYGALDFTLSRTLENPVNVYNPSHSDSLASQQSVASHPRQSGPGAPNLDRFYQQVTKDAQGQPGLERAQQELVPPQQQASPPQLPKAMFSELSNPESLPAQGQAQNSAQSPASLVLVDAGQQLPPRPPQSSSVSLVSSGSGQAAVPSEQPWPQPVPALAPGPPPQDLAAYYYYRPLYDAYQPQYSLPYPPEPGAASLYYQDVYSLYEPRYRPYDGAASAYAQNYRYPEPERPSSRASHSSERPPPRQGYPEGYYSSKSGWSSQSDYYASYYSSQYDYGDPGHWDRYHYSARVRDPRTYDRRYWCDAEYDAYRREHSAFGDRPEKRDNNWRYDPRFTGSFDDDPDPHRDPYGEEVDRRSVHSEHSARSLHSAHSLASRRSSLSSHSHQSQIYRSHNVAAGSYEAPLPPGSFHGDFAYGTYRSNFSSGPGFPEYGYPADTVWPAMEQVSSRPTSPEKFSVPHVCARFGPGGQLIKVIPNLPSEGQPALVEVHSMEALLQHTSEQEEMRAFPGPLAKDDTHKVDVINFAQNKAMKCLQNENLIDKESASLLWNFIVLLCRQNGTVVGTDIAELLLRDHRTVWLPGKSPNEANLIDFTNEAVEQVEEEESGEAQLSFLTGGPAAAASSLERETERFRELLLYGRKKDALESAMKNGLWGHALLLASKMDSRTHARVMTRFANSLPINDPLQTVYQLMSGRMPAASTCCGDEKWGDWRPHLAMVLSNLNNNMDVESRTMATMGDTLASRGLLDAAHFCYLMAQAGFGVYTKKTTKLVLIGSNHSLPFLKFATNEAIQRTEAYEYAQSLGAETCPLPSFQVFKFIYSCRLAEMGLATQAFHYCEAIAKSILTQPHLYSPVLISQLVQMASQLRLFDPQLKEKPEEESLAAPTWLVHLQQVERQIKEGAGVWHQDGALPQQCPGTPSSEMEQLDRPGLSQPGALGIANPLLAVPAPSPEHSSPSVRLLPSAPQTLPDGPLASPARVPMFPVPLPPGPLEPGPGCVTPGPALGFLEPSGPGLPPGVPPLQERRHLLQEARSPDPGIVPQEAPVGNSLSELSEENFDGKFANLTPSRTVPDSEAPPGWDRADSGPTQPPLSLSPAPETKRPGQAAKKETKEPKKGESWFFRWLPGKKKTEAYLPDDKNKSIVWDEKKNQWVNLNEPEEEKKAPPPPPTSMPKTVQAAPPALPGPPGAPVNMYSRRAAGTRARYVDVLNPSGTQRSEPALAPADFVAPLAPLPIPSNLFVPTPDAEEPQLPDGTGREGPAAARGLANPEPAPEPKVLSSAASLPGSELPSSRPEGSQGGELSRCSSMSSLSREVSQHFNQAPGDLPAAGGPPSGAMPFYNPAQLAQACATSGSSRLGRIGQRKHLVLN
# Chain of UniProt Q8TC12 (Q8TC12 whole entry, looked up): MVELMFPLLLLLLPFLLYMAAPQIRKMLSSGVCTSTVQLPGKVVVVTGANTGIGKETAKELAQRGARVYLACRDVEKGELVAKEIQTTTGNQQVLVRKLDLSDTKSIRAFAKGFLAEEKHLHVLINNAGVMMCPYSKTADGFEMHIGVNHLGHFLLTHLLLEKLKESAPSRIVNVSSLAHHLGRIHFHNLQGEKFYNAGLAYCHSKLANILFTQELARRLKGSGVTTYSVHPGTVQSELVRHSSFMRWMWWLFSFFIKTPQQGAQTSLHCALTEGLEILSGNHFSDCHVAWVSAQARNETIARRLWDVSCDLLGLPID
# Chain of UniProt O60930 (O60930 whole entry, looked up): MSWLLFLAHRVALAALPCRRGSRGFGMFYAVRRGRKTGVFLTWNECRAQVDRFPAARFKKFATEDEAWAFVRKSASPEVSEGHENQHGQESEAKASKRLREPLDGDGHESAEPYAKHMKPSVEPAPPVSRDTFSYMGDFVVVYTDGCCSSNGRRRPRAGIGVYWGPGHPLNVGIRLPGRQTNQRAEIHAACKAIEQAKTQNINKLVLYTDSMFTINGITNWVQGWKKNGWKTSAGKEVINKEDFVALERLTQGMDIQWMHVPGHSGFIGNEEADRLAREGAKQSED
# Chain of UniProt Q9Y225 (Q9Y225 whole entry, looked up): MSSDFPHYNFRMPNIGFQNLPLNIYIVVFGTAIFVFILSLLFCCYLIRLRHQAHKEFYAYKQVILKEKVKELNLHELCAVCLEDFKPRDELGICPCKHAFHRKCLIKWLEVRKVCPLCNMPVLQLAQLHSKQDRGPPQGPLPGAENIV
Target,log2 fold change (duvelisib),log2 fold change (dasatinib),log2 fold change [1],log2 fold change (lapatinib),log2 fold change (crizotinib),log2 fold change [2],log2 fold change (gandotinib),log2 fold change (tozasertib),log2 fold change (doramapimod),log2 fold change [3],log2 fold change (nilotinib),log2 fold change [4],log2 fold change [5],log2 fold change (quisinostat),log2 fold change (tipifarnib),log2 fold change [6],log2 fold change [7],log2 fold change [8],log2 fold change (pictilisib),log2 fold change (bafetinib)
SEC16A isoform 3 (UniProt O15027),0.024,-0.026,-0.039,,,,,,,,,,,,,,,,,
RDH11 (UniProt Q8TC12),-0.011,-0.075,-0.021,-0.035,-0.034,-0.11,0.298 (active),0.009,0.041,0.328 (active),0.034,-0.05,-0.045,0.038,-0.038,0.103,0.034,-0.011,,
RLIM (UniProt Q9NVW2),,,,,-0.323,,,,-0.044,,,,,-0.748 (active),,0.233,,,-0.053,-0.193
RFWD3 (UniProt Q6PCD5),0.041,0.027,0.004,,-0.066,0.036,0.004,-0.037,0.036,0.107,0.042,-0.066,-0.082,-0.041,-0.037,0.003,,-0.053,-0.12,-0.04
RNF170 (UniProt Q96K19),-0.229,-0.008,-0.028,-0.011,,-0.042,-0.198,,,1.2 (active),-0.04,0,0.043,,-0.3,,-0.07,0.073,-0.332,0.024
RNF2 (UniProt Q99496),0.031,-0.07,-0.025,,0.087,0.484 (active),-0.299,0.021,-0.032,-0.442 (active),0.026,-0.047,0.027,0.154,-0.124,-0.015,,-0.05,,
RAB5IF isoform 5 (UniProt Q9BUV8),-0.071,-0.108,0.06,-0.043,,0.753 (active),-0.234,0,,-0.357,-0.033,-0.033,-0.003,,-0.189,,0.026,-0.096,-0.122,0.221
RBM45 (UniProt Q8IUH3),,,,-0.12,-0.094,0.184,-0.1,,0.014,0.077,0.051,-0.077,0.143,-0.145,-0.012,-0.025,0.061,,,
SCNM1 (UniProt Q9BWG6),0.057,0.122,0.015,0.006,0.057,0.022,0.015,-0.039,-0.017,-0.157,-0.078,-0.045,-0.091,-0.061,0.045,0.06,-0.104,-0.106,,
RAD54L (UniProt Q92698),0.109,-0.212,-0.054,-0.029,,-1.75 (active),0.454,,,0.617,-0.004,0.078,0.037,,0.007,,0.015,-0.073,0.029,-0.185
RBBP7 (UniProt C9J7L0),,,,,,,,,,,-0.133,0.046,0.222,,0.039,,,,,
SEMA4G isoform 2 (UniProt Q9NTN9),-0.294,0.006,0.235,,-0.084,0.036,0.019,0.082,-0.053,-0.024,,,,0.074,,0.085,,0.077,,
S100A6 (UniProt P06703),0,0.774 (active),-0.063,0.069,0.119,0.088,0.207,-0.038,-0.017,-0.119,,,,0.001,,-0.078,-0.063,0.026,,
RALGAPB isoform 3 (UniProt Q86X10),-0.396,0.052,-0.034,,,-0.04,-0.33,0.027,,-0.026,,,,,,,,,-0.018,-0.255
RTTN (UniProt Q86VV8),0.067,-0.086,-0.161,0.306,,-0.053,-0.289,-0.07,,0.203,-0.102,0.14,-0.003,,-0.069,,-0.282,0.216,-0.034,-0.032
RAD17 (UniProt O75943),-0.027,-0.064,0,,-0.01,0.021,-0.194,0.005,-0.015,-0.055,-0.027,0.073,-0.023,-0.032,-0.085,0.038,,,-0.019,0
RNASEH1 (UniProt O60930),,,,,,-0.014,-0.174,,,0.274,,,,,,,,,,
RECQL4 (UniProt O94761),0.061,-0.007,-0.019,,-0.079,-0.039,-0.472 (active),-0.014,0.029,0.146,0.051,0.102,-0.063,-0.094,0.024,0.023,,0.017,-0.032,-0.099
RHBDD1 (UniProt Q8TEB9),,,,0.06,,0.036,-0.118,-0.071,,-0.028,,,,,,,0.103,,-0.216,-0.133
RBM4 isoform 3 (UniProt Q9BWF3),,,,,0.114,,,,0.016,,,,,-0.094,,0.06,,,,
SERAC1 (UniProt Q96JX3),0.145,-0.152,0.052,,,-0.074,0.052,-0.089,,0.127,0.085,-0.133,-0.029,,0.033,,,-0.023,-0.018,-0.276
"QSER1, A0A3B3IRW6",0.005,0.018,0.052,-0.04,-0.072,,,-0.033,0,,-0.028,0.056,0.042,-0.117,-0.048,0.064,-0.027,-0.048,,
RPS6KA5 (UniProt O75582),-0.011,-0.006,0.065,-0.024,0.028,0.13,-0.23,0.106,-0.043,-0.032,-0.037,0.004,-0.079,0.062,0.042,0.073,-0.086,-0.127,,
RNF24 isoform 2 (UniProt Q9Y225),,,,,-0.074,-0.173,0.117,,-0.093,0.028,0.105,-0.028,0.123,-0.139,0.034,-0.075,,0.051,-0.089,-0.477
